# Measurements as given in the emibetuzumab library of Makowski et al. (2022).
# This is one part of the list. How many sequences the whole screen found active is unknown.
# B1: VH:VL chains; a variant is named by its letters at X, in order (parent)
# chain 1: QVQLVQSGAEVKKPGASVKVSCKASGYTFTDYXMHWVRQAPGQGLEWMGXVNPNXXXTTYNQKFEGRVTMTTDTSTSTAYMELRSLRSDDTAVYYCARXNXLDXWGQGTTVTVSS
# chain 2: DIQMTQSPSSLSASVGDRVTITCSVSSSVSSIYLHWYQQKPGKAPKLLIYSTSNLASGVPSRFSGSGSGTDFTLTISSLQPEDFATYYCQVYSGYPLTFGGGTKVEIK
# Variants of: B1
# Assay: yeast display scFab, FACS + sequencing
# Settings: with MET
# Method in brief: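 For FACS, yeast displaying a heavy-chain CDR mutant scFab library were labelled with 1 nM HGFR-Fc and anti-Myc (PBSB, 1% milk, 3 h, room temperature), and the top 50% antigen-positive cells were gated. Input and round-3 sorted populations were deep sequenced in two replicates. The binding call was positive for sequences occurring in both antigen-positive samples and negative for sequences occurring only in input.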
row,Variant,antigen binding call
1,STAEDDWV,no binding
2,VTAGDDAV,no binding
3,AARADDVA,no binding
4,VTTGGAVD,no binding
5,YRTRGASD,binds
6,VTTRGAVA,no binding
7,YRTRGAVD,binds
8,YKTRGAGD chain 1 Q43R,binds
9,VRTRGAVD,binds
10,DTTKGDGS,no binding
11,VEKGGDGV,no binding
12,DATRGAGD,no binding
13,YRTRGAGD,binds
14,FEETDAGD,no binding
15,SEARSDWD,no binding
16,SETKGDWD,no binding
17,SKAKGAWS,binds
18,SKRETAWS,binds
19,DKAKGDGS,no binding
20,FEARDYWD,binds
21,SKAGDAWD,no binding
22,SKAKGAWD,binds
23,DATGNVWS,no binding

row,Variant,antigen binding call
1,YATTSFSF,no binding
2,SKERGDVD,no binding
3,SKTKSDVD,no binding
4,SKTRGAWD,binds
5,FGTKGAWD,no binding
6,SKRKSSSD,no binding
7,FKAKGAWD,binds
8,SKAKGSSD,binds
9,FGEEDFSS chain 1 W105R,no binding
10,VGGTSDVV,no binding
11,VEEEGSGV,no binding
12,VRTKAVAY,no binding
13,VRGKDSLD,binds
14,VEAGDSLD,no binding
15,DRTGDDVY,no binding
16,VTGTSSLD,no binding
17,VEETSSLD,no binding
18,VRAGSSLD,binds
19,VRAGDDVD,no binding
20,VRAGDSLD,binds
21,VRTGDSAY,binds
22,VTGEDSLD,no binding
23,VTTKSYLV,no binding

row,Variant,antigen binding call
1,DAARGDGV,no binding
2,VRTGDSLD,binds
3,VKTGGSLD,no binding
4,VAGTGSLD,no binding
5,VRAGSSWD,binds
6,VRKGGSLD,binds
7,VRTGDDGV,no binding
8,AETKGFAV,no binding
9,VKGASDVA,no binding
10,YGGRAAGA,no binding
11,YTGTSSGA,no binding
12,YRGGASGA,binds
13,YRAAGSGA,binds
14,YEGGTSGA,no binding
15,YRGRASGA,binds
16,YRAGAAVA,binds
17,VRAGADVA,no binding
18,VEEEGDAV,no binding
19,YRAGASLA,binds
20,DRAGDAGA,no binding
21,YRARSSGA,binds
22,DRAGDSGA,no binding
23,YRARSAGA,binds

row,Variant,antigen binding call
1,YRAGSSGA,binds
2,SREAASLA,no binding
3,YRGANSGA,no binding
4,DEGGDAGD,no binding
5,VAEKGDAA,no binding
6,VEKGGDWD,no binding
7,FKGEGDVY,no binding
8,VKTGGDVA,no binding
9,YRAGASGA,binds
10,DAKEGAAA,no binding
11,YRKGSAAA,binds
12,YRKEGAAA,binds
13,YRKEAAAA,binds
14,VAEAAVGD,no binding
15,AETKGDWV,no binding
16,VEGTSAVY,no binding
17,VKKEDDVV,no binding
18,VRGAGAWV,no binding
19,VEGGGFAY,no binding
20,VRGGGAAV,binds
21,VAGGGAAV,no binding
22,VRGTGAVY,no binding
23,VRGGGAWV,binds

row,Variant,antigen binding call
1,VRAGGAWV,binds
2,VRGGGAAY,binds
3,VRAGGDWV,no binding
4,VREGAAAV,no binding
5,DTTGSAVV,no binding
6,FTGTSDLY,no binding
7,FRGRDSWS,binds
8,FRGRDYGS,no binding
9,FRGRDFGS,no binding
10,FRGRGAWS,binds
11,FEATASWS,no binding
12,FRGRGSWS,binds
13,FRGRGSVS,binds
14,AGGGNDGA,no binding
15,VTGGDDWY,no binding
16,AARADAVV,no binding
17,FRGRGFLS,no binding
18,FRGRGAGS,binds
19,FRGRGDLS,no binding
20,FRGRGALS,binds
21,FRGRGAAS,binds
22,FRGRGSLS,binds
23,SGKKSSGV,no binding

row,Variant,antigen binding call
1,VEGTSAVF,no binding
2,FRGRASLS,binds
3,YRRRGDGY,binds
4,YRRRGFGY,binds
5,DRERGDGY,no binding
6,YAAKSDGY,no binding
7,YRRRGVGY,binds
8,YRRRGAGY,binds
9,FAAAGFVA,no binding
10,VKREAVGV,no binding
11,YRRRGSGY,binds
12,YRRRGFGS,binds
13,DREEGAGS,no binding
14,YRTRGALS,binds
15,YRTGAALS,binds
16,VREGDYLS,no binding
17,SRTRGFGS,no binding
18,VRTRGALS,binds
19,YAREAALS,no binding
20,DAEESDGA,no binding
